For some assays here: Results with a measured potency or affinity are listed apart.
How the values were obtained:
Design in all cases: scale not given: direction of the effect not stated beside the values
[1] = molecular target: Protein translocase subunit SecA (Escherichia coli (strain K12)) (UniProt P10408); assay: Assay to Identify E. coli SecA ATPase Inhibitors; type: functional; conditions: 30 µM
[2] = molecular target: T1, Ubiquitin-activating enzyme e1, putative (Leishmania donovani (strain BPK282A1)) (UniProt E9BSI1); assay: Leishmania donovani Ubiquitin Activating Enzyme (LdE1); type: functional; conditions: 30 µM
T1 sequence (whole entry): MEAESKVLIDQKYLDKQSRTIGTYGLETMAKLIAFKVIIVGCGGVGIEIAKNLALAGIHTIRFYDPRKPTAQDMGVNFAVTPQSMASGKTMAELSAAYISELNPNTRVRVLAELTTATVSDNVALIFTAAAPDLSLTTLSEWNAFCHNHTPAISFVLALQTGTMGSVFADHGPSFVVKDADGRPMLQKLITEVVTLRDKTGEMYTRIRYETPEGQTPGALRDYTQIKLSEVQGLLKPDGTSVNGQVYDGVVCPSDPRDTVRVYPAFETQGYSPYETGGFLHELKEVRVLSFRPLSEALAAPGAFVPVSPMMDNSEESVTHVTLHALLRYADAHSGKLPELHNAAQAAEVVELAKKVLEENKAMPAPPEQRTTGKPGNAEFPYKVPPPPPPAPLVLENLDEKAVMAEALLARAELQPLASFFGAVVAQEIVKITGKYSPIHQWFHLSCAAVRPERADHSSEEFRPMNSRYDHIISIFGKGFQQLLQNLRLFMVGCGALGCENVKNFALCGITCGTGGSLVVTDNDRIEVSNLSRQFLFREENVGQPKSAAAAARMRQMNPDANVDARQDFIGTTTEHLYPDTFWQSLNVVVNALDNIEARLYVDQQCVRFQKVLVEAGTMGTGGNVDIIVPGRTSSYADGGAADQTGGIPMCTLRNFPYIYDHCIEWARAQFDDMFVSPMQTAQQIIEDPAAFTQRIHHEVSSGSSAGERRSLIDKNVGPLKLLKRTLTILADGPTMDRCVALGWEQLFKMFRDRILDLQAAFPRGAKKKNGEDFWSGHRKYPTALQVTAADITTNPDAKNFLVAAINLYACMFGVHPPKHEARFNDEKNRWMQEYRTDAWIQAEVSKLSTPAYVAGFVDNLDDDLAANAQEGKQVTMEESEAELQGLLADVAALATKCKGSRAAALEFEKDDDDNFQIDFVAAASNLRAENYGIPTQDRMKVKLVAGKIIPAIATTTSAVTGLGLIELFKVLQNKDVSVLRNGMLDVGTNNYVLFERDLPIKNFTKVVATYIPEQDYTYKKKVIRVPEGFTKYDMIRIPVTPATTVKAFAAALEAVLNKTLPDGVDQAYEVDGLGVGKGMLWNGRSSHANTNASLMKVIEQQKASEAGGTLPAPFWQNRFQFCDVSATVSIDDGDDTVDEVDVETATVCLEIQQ

[3] = molecular target: Sialic acid-binding Ig-like lectin 9 (Homo sapiens) (UniProt Q9Y336); assay: Hs-Siglec9 ALPHAscreen SOP 20170721; conditions: 10 µM
Sequence of Sialic acid-binding Ig-like lectin 9 (Homo sapiens) (Q9Y336 whole entry): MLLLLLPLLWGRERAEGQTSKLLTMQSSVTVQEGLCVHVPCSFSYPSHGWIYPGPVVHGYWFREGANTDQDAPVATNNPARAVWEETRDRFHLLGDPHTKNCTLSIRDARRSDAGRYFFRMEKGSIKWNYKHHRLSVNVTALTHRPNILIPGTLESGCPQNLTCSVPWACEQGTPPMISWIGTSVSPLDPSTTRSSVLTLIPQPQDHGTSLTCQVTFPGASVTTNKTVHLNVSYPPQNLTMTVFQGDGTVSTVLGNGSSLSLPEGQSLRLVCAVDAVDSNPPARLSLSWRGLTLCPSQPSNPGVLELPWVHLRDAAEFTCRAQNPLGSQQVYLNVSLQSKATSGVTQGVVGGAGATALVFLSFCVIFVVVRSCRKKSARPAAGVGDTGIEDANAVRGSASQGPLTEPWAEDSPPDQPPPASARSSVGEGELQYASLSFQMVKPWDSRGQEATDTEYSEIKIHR

Trypanosoma cruzi = assay: Trypanosoma cruzi phosphomannomutase and mannose-1-phosphate guanylyltransferase assay; type: functional; conditions: 10 µM
[4] = molecular target: T2, Arginase-2, mitochondrial (Homo sapiens) (UniProt P78540); assay: in vitro enzyme assay to detect the production of urea directly proportional to the activity of Arginase II; type: functional; conditions: 33.3 µM; also: in the data most compounds retested in dose-response had high values
T2 sequence (whole entry): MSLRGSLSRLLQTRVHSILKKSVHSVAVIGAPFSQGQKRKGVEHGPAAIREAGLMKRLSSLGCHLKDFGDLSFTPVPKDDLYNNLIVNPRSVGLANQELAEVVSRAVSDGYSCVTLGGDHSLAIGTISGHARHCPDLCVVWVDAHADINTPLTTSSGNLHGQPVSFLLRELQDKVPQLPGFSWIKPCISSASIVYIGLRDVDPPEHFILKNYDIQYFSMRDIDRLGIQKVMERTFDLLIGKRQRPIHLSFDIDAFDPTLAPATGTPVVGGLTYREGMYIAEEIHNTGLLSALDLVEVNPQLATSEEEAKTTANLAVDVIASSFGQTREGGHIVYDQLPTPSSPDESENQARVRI

[5] = molecular target: T3, Proteasome subunit beta (Trypanosoma cruzi) (UniProt O96673); assay: Trypanosoma cruzi proteasome chymotrypsin-like activity (TcProtChymo) assay.; also: in the data most compounds retested in dose-response had high values; type: functional; conditions: 9.37 µM
T3 sequence (whole entry): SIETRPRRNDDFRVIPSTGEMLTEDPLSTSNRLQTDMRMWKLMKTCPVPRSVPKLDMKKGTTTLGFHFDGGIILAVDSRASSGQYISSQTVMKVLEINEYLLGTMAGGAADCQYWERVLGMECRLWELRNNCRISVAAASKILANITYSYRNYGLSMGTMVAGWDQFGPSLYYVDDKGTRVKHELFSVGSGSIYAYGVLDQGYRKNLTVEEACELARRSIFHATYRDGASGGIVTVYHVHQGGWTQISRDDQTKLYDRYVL

Homo sapiens = species on record: Homo sapiens; assay: To identify inhibition of the IFN signalling (Jak-Stat) pathway via expression of an eGFP reporter gene under the control of an IFN-stimulated response element (ISRE) containing MxA promoter.; type: functional; conditions: 30 µM
[6] = molecular target: T4, Tyrosyl-tRNA synthetase, putative (Trypanosoma cruzi (strain CL Brener)) (UniProt Q4DSP6); assay: Trypanosoma cruzi tyrosyl tRNA synthetase (TcYRS) _High Tyrosine SOP; type: functional; conditions: 30 µM; also: in the data most compounds retested in dose-response had high values
T4 sequence (whole entry): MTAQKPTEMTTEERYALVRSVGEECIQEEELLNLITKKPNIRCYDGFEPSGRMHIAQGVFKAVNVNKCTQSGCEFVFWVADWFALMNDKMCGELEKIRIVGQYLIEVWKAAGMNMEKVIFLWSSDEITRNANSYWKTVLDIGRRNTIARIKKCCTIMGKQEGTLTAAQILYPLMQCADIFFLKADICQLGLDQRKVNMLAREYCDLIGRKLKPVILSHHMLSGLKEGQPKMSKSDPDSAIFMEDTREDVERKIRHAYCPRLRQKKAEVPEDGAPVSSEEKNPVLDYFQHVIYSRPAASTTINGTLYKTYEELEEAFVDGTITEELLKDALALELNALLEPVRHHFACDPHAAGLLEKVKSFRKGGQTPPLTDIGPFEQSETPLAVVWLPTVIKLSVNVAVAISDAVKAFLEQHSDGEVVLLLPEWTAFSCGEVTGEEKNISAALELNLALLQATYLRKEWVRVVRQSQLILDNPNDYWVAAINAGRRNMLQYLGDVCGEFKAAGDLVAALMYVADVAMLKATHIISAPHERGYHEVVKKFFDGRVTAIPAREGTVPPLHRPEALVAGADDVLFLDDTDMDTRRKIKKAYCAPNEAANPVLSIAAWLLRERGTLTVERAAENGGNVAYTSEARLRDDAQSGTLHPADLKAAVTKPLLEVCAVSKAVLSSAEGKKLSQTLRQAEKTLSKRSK

[7] = molecular target: T4, Tyrosyl-tRNA synthetase, putative (Trypanosoma cruzi (strain CL Brener)); assay: Trypanosoma cruzi tyrosyl tRNA synthetase (TcYRS) SOP; type: functional; conditions: 30 µM
[8] = molecular target: Chromo domain-containing protein 1 (Saccharomyces cerevisiae (strain ATCC 204508 / S288c) (Baker's yeast)) (UniProt P32657); assay: ScCHD-1 Enzyme Inhibition Assay; type: functional; conditions: 30 µM; also: in the data most compounds retested in dose-response had high values
Sequence of Chromo domain-containing protein 1 (Saccharomyces cerevisiae (strain ATCC 204508 / S288c) (Baker's yeast)) (P32657 whole entry, the tested form may be a part): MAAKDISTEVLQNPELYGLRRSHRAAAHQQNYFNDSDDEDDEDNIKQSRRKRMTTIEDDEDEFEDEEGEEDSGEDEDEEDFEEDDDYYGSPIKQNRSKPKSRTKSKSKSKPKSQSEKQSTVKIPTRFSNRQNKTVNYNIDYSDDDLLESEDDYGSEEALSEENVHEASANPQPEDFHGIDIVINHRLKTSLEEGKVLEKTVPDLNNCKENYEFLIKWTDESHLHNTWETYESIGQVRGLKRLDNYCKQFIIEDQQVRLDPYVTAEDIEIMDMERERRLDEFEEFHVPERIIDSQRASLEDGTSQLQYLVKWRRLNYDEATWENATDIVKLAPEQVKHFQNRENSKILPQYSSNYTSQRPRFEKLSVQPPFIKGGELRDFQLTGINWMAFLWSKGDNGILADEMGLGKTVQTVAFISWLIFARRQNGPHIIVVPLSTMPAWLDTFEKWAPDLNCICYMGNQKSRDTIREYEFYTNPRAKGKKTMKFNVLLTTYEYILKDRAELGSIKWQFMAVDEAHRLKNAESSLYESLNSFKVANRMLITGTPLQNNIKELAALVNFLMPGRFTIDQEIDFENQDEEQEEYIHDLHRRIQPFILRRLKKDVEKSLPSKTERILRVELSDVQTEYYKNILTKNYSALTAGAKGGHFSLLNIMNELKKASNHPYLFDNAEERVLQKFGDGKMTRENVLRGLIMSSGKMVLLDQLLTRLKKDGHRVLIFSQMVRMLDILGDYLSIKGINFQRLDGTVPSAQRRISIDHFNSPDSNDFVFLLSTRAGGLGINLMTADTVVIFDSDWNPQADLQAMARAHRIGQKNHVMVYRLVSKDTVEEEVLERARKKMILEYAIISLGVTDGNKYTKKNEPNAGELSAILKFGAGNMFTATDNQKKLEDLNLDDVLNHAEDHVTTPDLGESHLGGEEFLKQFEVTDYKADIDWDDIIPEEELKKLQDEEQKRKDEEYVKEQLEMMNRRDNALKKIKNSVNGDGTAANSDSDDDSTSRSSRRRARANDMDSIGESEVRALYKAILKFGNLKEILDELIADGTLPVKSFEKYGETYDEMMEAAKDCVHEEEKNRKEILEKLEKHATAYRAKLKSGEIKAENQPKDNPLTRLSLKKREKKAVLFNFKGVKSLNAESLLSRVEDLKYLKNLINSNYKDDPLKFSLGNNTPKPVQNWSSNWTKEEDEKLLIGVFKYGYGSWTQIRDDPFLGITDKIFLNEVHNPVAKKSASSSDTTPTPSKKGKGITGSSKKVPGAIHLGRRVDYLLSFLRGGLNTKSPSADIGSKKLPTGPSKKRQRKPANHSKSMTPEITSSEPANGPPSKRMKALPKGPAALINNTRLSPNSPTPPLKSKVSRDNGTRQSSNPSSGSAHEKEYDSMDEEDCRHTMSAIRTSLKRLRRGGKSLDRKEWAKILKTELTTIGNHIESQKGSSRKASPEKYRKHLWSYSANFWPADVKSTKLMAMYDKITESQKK

Sequence of Protein translocase subunit SecA (Escherichia coli (strain K12)) (P10408 whole entry): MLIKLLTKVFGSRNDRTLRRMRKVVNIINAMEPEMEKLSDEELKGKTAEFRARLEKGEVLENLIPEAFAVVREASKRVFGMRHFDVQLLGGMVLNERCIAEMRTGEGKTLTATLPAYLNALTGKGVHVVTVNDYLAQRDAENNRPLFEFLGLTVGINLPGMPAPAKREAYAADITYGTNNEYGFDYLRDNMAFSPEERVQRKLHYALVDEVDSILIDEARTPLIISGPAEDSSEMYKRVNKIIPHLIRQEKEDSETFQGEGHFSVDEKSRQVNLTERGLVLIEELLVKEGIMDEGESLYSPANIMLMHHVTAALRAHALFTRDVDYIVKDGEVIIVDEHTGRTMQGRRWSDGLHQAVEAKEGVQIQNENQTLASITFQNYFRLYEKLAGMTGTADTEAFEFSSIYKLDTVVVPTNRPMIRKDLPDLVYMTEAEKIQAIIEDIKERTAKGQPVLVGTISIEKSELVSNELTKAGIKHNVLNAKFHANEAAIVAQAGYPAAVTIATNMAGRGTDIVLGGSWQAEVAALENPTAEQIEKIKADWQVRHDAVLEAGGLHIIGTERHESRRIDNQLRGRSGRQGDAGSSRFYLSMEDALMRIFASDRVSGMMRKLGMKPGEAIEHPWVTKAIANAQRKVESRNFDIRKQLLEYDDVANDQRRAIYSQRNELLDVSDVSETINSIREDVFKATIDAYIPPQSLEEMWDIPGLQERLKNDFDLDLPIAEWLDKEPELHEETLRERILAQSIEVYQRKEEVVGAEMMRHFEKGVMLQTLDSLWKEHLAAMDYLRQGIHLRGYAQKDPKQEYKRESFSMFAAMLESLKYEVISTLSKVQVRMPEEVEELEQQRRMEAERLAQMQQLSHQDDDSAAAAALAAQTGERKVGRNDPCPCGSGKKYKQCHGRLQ

Compound	Percent Effect [1] [%]	Percent Effect [2] [%]	Percent Effect [3] [%]	Percent Effect (Trypanosoma cruzi) [%]	Percent Effect [4] [%]	Percent Effect [5] [%]	Percent Effect (Homo sapiens) [%]	Percent Effect [6] [%]	Percent Effect [7] [%]	Percent Effect [8] [%]
COC(=O)c1cccn1C1CCN(Cc2ccccc2)CC1	0.208	7.79	10	2.05	-10.9	6.49	16.2	3.92	11.8	-3.52
Cc1cc(NC(=O)NCC2CCOC2)no1 (stereo not given)	0.735	10.7	0.0318	-6.63	9.76	5	5.61	4.74	7.69	-11.3
Cc1cn[nH]c1C1CCCCN1C(=O)CCN1CCCCCC1 (stereo not given)	0.428	4	-1.68	-7.89	1.77	10	10.3	2.12	5	-25
COCCCN1CC2(CCCCN2C(=O)c2ccsc2)CC1=O (stereo not given)	0.227	3.9	1.99	2.44	1.83	0.601	15.2	0	7.5	2.21
Cc1cnn(CC2CCCN2C(=O)c2cc3c(F)cccc3[nH]2)c1 (stereo not given)	-2.09	5.2	8.2	-5.6	-2.66	2.81	26.7	1.96	11.8	-1.7
Cc1cccnc1CNCC1(O)CCCN(Cc2ccc(F)cc2)C1=O (stereo not given)	-5.67	8.11	19.1	9.41	29.7	-0.514	5.17	15.4	29.3	-3.8
Cc1noc(C)c1CC(=O)OCC(=O)N1CCc2sccc2C1	-3.42	18.7	0.304	0.201	-3.99	14.3	12.1	6.84	23.1	-8.07
Cc1nc(N2CCCC2)nc2c1CN(C(=O)N1CCOCC1)CC2	-4.38	14.3	1.78	0.75	3.2	15.9	1.81	10.6	15	-9.99
CC(C)NC(=O)C1CN(C(=O)N2CCCC2)CC12CCOCC2 (stereo not given)	-1.18	-3.9	-4.49	-1.27	-4.45	-6.62	5.24	2.63	2.56	2.05
CCc1nc(CC(=O)N2CCCC2Cn2cccn2)cs1 (stereo not given)	-2.88	2.67	6.12	0.402	4.43	6.19	-17.2	2.63	7.69	-10
O=C(Cn1c(=O)nc2n1C(=O)N(c1ccccc1)C2)Nc1ccccc1	-6.94	16.2	9.15	2.23	24.8	23.6	5.58	6.92	14.6	75.6
COc1cccc(-n2nnc(C(=O)N3CCNC(=O)C3)c2C)c1	-4.4	15.4	-22.9	9.11	0.41	8.96	16	5.26	25.3	22.3
Cn1nc2c(cc1=O)CN(Cc1nnc(-c3ccco3)o1)CC2	-3.79	17.9	-11.1	4.6	1.23	13.2	7.66	4.31	22.9	17.4
CNc1snc(C)c1C(=O)N1CCCC(n2ccnc2C(C)C)C1 (stereo not given)	-0.908	0	1.03	2.21	0.444	5	14.7	1.58	0	-1.07
CC(=O)NCCC(=O)NCc1cccnc1-n1cnc2ccccc21	0.292	0	2.93	6.69	12.2	1.71	-5.79	-0.532	2.44	98.3
O=C(O)c1csc(S(=O)(=O)Nc2cccc(OC(F)F)c2)c1	-5.06	-7.69	-2.43	-1.03	5.74	8.11	2.87	-5.26	1.21	-6.19
CC(C)(O)CN1CCN(C(=O)c2cccnc2O)CC1	-2.01	-2.56	5.77	7.98	2.46	9.13	-4.14	1.44	1.21	-0.501
COCCc1noc(CN2CCCCC2Cn2nc(C)cc2C)n1 (stereo not given)	-2.9	-2.6	13.8	-1.68	2.25	-3.51	-5.82	0.98	7.06	9
Cc1ccn(-c2cccc(C(=O)N3CCCC(n4ccnc4C)C3)c2)n1 (stereo not given)	-0.853	7.79	11.9	-9.7	-3.89	8.42	26.1	5.88	9.41	-1.96
COc1ccc(OCCN(C)C(=O)NC(C)c2nncn2C)cc1 (stereo not given)	-4.39	10.7	-0.704	-5.02	5.76	15.3	17.3	3.68	12.8	-6.11
CCN1CCN(C(=O)NCCOc2ccc3c(c2)OCO3)CC1	-3.49	20.8	7.69	-3.92	1.84	12.6	-5.27	2.94	16.5	-6.7
CCc1nc(C)ncc1C(=O)N1CCCC(n2nc(C)nc2C)C1 (stereo not given)	-0.229	-53.9	-2.48	8.92	-3.69	0.0853	-15.3	-3.35	6.02	-2.45
Cn1cc(CN2CCCC3(CCCN3S(C)(=O)=O)C2)cn1 (stereo not given)	-3.74	9.09	-4.49	-4.77	2.02	12.3	-3.8	5.79	10.3	1.97
